The supplement of paper PMC11732987, “Enantioselective OTUD7B fragment discovery through chemoproteomics screening and high-throughput optimisation” (Communications Chemistry, 2025)

Key:
Assay in all cases: log2 ratio of Biotin-Ahx-Ub-VS probe labelling (fragment/DMSO); higher = less target engagement (more negative = stronger competition), active = hit call of the paper (q ≤ 0.05, log2 ratio ≤ -1)
Conditions in all cases: compound concentration: 200 uM; treatment time: 3 h
USP34 = USP34 (UniProt Q70CQ2)
USP34, sequence (Q70CQ2 whole entry, the tested form may be a part): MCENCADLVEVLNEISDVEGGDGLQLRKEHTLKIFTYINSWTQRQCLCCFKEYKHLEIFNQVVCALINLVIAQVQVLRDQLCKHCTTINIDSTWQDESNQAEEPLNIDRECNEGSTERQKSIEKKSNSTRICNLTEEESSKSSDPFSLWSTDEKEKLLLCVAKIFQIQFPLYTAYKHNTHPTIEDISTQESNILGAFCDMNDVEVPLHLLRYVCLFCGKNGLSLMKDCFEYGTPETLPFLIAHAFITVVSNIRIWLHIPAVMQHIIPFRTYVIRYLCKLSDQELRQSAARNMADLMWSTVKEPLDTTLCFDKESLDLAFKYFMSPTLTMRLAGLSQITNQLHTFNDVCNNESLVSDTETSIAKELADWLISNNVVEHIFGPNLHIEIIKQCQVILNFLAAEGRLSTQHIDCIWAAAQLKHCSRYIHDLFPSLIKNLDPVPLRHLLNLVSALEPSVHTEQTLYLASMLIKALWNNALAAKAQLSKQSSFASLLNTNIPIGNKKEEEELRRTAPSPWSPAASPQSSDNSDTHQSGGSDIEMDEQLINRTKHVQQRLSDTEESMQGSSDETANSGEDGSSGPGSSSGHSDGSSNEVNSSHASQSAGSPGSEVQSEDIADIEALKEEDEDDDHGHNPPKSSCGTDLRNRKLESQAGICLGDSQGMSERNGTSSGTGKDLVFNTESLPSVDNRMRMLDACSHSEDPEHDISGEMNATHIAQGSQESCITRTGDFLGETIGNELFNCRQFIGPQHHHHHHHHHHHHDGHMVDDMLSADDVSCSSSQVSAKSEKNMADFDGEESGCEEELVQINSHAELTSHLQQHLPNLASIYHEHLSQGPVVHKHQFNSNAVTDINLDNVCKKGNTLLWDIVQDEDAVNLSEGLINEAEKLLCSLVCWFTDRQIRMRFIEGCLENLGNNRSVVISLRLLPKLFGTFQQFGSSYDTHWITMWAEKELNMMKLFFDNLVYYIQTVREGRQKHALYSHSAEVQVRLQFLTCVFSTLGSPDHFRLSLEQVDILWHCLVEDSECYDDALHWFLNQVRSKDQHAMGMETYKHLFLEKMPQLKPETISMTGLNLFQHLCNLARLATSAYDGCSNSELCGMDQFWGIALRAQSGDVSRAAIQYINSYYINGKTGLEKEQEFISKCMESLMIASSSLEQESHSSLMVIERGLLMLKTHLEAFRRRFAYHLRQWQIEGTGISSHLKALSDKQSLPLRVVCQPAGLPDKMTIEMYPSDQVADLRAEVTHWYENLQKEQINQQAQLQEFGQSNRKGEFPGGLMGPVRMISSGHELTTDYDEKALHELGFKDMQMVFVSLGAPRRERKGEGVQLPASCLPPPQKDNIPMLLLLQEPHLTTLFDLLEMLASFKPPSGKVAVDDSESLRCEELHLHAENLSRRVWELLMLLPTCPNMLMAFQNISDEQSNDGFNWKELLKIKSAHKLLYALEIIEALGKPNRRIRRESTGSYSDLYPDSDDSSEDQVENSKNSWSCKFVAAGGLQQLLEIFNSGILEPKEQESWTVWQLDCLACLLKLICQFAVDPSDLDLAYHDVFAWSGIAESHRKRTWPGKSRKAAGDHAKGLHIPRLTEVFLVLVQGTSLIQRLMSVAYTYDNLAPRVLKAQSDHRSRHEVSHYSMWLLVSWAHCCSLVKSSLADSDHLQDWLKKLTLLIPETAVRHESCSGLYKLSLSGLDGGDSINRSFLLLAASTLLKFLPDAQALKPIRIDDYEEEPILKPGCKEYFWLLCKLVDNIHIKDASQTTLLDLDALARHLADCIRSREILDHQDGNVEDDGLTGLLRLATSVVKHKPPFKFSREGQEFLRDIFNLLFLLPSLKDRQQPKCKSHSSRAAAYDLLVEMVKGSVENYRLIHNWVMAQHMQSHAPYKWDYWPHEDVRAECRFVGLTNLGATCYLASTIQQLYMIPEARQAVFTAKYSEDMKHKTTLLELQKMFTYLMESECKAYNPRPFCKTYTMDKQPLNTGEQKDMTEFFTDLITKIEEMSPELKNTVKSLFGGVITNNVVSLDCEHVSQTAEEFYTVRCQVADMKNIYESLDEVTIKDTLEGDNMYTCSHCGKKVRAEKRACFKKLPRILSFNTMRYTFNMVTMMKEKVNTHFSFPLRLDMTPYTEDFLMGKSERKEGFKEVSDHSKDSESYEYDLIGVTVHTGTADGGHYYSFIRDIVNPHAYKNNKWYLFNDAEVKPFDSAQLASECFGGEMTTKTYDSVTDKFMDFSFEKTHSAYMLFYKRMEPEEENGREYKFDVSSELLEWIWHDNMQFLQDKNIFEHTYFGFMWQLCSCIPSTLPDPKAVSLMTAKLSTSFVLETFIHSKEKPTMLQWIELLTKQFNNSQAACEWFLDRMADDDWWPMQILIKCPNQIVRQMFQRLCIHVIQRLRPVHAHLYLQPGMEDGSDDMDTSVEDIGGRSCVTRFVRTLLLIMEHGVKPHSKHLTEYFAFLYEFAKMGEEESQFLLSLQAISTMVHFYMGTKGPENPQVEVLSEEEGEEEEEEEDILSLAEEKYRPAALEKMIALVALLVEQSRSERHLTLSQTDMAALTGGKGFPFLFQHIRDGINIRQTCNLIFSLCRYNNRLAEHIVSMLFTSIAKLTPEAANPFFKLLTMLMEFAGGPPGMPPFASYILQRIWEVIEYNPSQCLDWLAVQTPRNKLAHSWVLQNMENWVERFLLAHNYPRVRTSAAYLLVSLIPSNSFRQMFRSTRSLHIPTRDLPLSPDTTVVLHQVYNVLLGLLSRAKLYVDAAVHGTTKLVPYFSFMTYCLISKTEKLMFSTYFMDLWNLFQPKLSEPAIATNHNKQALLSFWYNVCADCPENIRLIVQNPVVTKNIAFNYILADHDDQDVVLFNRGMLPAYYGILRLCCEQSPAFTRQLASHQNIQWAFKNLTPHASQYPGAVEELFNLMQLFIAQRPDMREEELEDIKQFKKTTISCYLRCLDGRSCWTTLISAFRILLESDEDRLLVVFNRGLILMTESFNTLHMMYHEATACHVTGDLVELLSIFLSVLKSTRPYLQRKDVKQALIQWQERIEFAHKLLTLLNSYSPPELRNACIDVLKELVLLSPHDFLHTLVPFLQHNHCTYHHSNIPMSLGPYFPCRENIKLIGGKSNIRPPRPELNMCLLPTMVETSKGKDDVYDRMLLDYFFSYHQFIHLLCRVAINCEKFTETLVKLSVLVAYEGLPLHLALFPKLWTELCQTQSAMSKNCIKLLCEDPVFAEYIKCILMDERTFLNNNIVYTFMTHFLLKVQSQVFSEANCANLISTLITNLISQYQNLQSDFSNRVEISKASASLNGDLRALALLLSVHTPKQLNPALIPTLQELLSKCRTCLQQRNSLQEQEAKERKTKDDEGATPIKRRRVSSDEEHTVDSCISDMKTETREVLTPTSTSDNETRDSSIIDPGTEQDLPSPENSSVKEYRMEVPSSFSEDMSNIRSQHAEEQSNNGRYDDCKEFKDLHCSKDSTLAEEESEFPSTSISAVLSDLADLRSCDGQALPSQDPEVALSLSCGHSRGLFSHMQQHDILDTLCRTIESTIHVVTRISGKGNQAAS
Method in brief: (§1)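 Global-median-normalised Spectronaut label-free quantities were compared by unpaired t-test, and values are average log2 ratios of fragment over vehicle. Only proteins with ≥2 unique peptides were used. HEK293T lysate (495 µg per sample) was treated in triplicate with fragment at 200 µM or vehicle for 3 h and then with Biotin-Ahx-Ub-VS at 0.5 µM final for 1 h. Labelled DUBs were then NeutrAvidin-enriched, digested with LysC and trypsin, and run by diaPASEF LC-MS/MS.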

USP36 = target: T1, USP36 (UniProt Q9P275)
T1 sequence (whole entry): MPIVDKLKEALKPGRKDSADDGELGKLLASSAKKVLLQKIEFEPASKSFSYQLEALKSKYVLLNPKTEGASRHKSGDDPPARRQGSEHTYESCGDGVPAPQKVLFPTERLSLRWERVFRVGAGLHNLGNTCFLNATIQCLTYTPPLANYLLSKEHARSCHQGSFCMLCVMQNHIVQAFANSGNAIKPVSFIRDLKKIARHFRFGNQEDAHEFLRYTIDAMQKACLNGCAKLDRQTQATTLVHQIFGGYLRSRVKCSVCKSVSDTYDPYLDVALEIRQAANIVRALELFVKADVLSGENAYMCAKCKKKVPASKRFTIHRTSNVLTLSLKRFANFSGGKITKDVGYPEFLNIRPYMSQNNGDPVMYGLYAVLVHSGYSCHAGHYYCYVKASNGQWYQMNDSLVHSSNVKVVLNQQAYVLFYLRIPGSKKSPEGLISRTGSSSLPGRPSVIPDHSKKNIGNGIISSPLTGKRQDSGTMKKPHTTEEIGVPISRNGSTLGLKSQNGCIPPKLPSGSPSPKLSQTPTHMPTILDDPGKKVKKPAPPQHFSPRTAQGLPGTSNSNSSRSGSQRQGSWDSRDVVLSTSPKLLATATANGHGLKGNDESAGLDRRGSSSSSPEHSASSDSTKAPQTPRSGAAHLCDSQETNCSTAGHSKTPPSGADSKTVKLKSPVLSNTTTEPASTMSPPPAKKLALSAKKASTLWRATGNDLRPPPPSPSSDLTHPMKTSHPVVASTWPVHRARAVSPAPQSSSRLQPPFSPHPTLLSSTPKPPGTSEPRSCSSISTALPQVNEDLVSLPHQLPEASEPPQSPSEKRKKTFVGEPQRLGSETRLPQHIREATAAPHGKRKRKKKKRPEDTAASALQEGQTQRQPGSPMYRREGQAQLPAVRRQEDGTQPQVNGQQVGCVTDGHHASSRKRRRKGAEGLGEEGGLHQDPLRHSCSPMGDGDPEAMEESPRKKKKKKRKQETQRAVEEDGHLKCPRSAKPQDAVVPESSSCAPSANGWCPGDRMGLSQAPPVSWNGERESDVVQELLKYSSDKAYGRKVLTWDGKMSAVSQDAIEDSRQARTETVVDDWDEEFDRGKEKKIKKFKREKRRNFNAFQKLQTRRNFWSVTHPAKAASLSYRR
Method in brief: as §1

USP38 = target: T2, USP38 (UniProt Q8NB14)
T2 sequence (whole entry): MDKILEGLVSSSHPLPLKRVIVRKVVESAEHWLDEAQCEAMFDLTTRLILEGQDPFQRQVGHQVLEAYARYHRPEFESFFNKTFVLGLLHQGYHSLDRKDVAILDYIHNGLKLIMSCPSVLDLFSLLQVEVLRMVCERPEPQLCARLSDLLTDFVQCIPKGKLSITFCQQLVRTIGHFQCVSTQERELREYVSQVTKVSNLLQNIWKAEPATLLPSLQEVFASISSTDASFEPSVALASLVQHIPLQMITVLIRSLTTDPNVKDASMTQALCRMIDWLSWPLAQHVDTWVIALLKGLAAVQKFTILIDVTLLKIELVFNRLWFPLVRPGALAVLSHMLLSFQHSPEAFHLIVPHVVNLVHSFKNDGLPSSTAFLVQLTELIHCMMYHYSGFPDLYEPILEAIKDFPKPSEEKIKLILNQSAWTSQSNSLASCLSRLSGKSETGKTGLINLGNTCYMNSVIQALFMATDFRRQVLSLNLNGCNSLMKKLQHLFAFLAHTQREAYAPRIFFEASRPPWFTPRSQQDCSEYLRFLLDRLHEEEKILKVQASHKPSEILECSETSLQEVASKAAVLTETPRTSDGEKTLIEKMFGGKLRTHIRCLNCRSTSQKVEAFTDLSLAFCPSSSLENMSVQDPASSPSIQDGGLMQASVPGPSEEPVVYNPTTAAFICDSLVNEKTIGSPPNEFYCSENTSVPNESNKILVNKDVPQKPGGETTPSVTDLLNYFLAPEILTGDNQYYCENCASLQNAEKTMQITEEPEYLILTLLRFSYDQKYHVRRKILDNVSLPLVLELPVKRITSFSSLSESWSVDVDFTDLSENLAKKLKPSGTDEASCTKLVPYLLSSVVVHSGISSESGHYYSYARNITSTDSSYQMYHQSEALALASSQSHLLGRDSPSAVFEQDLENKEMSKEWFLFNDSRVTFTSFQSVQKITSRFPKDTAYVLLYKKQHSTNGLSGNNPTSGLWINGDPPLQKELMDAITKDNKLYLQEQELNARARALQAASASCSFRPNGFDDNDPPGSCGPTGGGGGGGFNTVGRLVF
Method in brief: as §1

USP39 = target: T3, USP39 (UniProt Q53GS9)
T3 sequence (whole entry): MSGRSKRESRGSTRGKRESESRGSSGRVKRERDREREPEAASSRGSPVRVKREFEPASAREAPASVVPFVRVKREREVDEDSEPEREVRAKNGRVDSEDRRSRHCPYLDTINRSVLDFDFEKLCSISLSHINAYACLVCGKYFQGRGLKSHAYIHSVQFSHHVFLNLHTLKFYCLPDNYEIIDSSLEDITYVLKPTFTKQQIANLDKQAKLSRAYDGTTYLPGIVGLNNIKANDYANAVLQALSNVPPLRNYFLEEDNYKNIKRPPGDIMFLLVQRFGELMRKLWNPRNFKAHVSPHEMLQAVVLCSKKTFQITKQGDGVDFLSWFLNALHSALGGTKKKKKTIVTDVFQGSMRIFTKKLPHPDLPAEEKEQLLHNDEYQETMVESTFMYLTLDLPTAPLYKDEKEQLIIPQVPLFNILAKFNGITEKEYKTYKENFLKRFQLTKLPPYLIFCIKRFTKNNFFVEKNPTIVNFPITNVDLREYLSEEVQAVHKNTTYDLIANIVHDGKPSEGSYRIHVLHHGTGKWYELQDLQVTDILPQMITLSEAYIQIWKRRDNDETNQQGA
Method in brief: as §1

USP4 = target: T4, USP4 (UniProt Q13107)
T4 sequence (whole entry): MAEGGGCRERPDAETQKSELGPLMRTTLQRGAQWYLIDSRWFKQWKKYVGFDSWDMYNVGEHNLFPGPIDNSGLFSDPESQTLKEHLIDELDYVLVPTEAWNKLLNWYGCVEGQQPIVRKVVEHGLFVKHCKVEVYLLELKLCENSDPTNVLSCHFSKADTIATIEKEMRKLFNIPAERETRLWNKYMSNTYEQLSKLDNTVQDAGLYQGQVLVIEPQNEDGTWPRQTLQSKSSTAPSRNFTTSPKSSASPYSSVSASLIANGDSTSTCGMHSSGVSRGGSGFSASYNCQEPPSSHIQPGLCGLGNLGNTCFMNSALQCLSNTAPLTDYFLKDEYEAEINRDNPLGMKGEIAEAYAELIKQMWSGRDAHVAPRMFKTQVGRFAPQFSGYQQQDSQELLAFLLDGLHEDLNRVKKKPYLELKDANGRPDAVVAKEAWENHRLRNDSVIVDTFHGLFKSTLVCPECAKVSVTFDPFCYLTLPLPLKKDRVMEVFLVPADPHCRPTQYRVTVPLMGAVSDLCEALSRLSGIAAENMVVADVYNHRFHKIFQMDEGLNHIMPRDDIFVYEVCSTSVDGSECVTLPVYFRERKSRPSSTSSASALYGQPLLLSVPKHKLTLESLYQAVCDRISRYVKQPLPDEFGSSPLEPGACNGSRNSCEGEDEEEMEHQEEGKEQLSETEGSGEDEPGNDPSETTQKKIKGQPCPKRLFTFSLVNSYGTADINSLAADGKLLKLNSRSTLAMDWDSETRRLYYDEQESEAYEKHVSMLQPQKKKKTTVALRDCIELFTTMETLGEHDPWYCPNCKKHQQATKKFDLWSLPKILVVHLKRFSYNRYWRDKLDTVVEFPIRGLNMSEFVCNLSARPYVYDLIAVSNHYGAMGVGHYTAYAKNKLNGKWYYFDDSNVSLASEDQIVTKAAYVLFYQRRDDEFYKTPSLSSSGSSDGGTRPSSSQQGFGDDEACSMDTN
Method in brief: as §1

Measured: log2 ratio of Biotin-Ahx-Ub-VS probe labelling

Cl.Cn1ncc2c1CCCC2NC(=O)CCl (stereo not given)
inactive: USP34 -0.0828 | USP36 -0.298 | USP38 -0.175 | USP39 -0.0961 | USP4 0.00214
